# An excerpt weighted towards active compounds, which were near 2.6% of everything screened.
# CF NFkB inh: blocks PAF-induced NF-kB reporter in cystic fibrosis cells | AID 588850 | KKLEB NF-kB-GFP reporter, GFP fluorescence overnight | 360,000 compounds, 0.86% hits | inhibition, % at 5 µM;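 active = at least 50% inhibition at 5 µM, scaled per plate between neutral and stimulator controls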;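 also: PAF is a Pseudomonas aeruginosa culture filtrate used as stimulus; plate controls were PAF-stimulated DMSO wells for no effect and unstimulated DMSO wells for full effect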
# TROY NFkB inh: inhibitors of TROY-dependent NF-kB signaling. inhibition, % at 10 µM. 360,000 compounds, 0.98% hits. Q293 LMP1-TROYcd NF-kB luciferase reporter, 4 h. AID 1347056;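 active = compounds whose plate-normalised and pattern-corrected inhibition of the luciferase reporter signal at the single screening dose is 50% or more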
# TWEAK-Fn14 inh: TWEAK-Fn14 signaling inhibition; TWEAK-stimulated Fn14 reporter cells, luciferase luminescence, 8 h; inhibition, % at 10 µM; 360,000 compounds, 2% hits; in the data active = inhibition above about 50%
# KKLEB cytotox: counter-screen for CF NF-kB inhibitors: cytotoxicity | KKLEB CF airway cells viability, ATPlite luminescence, overnight; hits give low values; cells stimulated with P. aeruginosa culture filtrate | 360,000 compounds, 0.36% hits | activity change (cytotoxicity), % at 5 µM;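 active = corrected activity change at or below -50% at 5 µM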
# EWS-Fli block: inhibitors of EWS/Fli oncoprotein transcriptional activity; A673 NR0B1-luciferase reporter, viability-normalised; inhibition, % at 12.6 µM; 350,000 compounds, 0.67% hits; AID 651661;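 active = mean inhibition of at least 50% after viability correction, with every replicate also passing that limit; inconclusive = mean reaches 50% but only one of two replicates passes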;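 also: firefly luciferase signal divided by Alamar Blue viability fluorescence both relative to DMSO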
# LGR2 antag: blocks bursicon-induced cAMP signaling via Drosophila LGR2. HEK293 LGR2, CRE-luciferase, bursicon-stimulated, 4 h. inhibition, % at 9.99 µM. 380,000 compounds, 0.35% hits;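 active = drop in luminescence signal, shown as inhibition above about 50% in the replicate tests, limit read from the data, passing the limit was not always enough; inconclusive = probably only some replicates passing the limit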;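 also: agonist challenge used bursicon conditioned medium at about half maximal strength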
# Starred values were filed as active, the others as inactive; u = inconclusive; x = not tested or not shown.
SMILES,CF NFkB inh,TROY NFkB inh,TWEAK-Fn14 inh,KKLEB cytotox,EWS-Fli block,LGR2 antag
O=C1CC(N2CCN(c3ccccc3)CC2)C(=O)N1c1ccc2c(c1)OCCO2 (stereo unspecified),-4.7,51.4*,29.5,-0.8,x,x
CN(CC(O)COCc1ccccc1F)C1CCCCC1 (stereo unspecified),-9.2,4.7,64.3*,7.9,-2.8,-3.9
O=C1c2cc([N+](=O)[O-])ccc2-c2cc(Cl)c(NC(=O)C(F)(F)F)cc21,-44.0,4.9,-12.4,17.6,11.7,-23.3
Nc1ccc(-c2nc3cc(N)ccc3s2)cc1,-40.9,-15.4,-8.2,11.3,37.7,34.2
Cc1cc(C(=O)CSc2nnc(-c3ccc4c(c3)OCO4)o2)c(C)n1-c1ccc(F)cc1,12.3,13.2,64.6*,-3.7,0.8,-2.7
C[C@H](CO)N1C[C@H](C)[C@H](CN(C)Cc2ccc(-c3ccccc3)cc2)Oc2ccc(NC(=O)CCCN(C)C)cc2C1=O,x,x,x,x,2.6,4.4
CC(=O)NCN1CCN(CNC(C)=O)CC1,1.3,-0.7,74.1*,-7.9,x,x
O=C(c1cnn2c(C(F)(F)F)cc(-c3ccccc3)nc12)N1CCCCC1c1cccnc1 (stereo unspecified),4.9,4.7,15.5,-0.5,23.3,18.0
COc1ccc(-c2csc(NC(=O)c3c(C)noc3C)n2)cc1F,-4.7,77.1*,20.3,-11.4,-7.3,-8.7
Cc1ccccc1-c1cnc2c(c1)C(=O)N([C@H](C)CO)C[C@H](C)[C@H](CN(C)Cc1ccncc1)O2,x,x,x,x,-6.3,7.1
COc1ccc2nc(Nc3sc4c(c3C(N)=O)CCCC4)sc2c1,-6.5,57.8*,42.1,-0.8,-34.3,-46.0
CC(=O)OCC(=O)[C@@]1(O)CC[C@H]2[C@@H]3CCC4=CC(=O)C=C[C@]4(C)[C@@]3(F)[C@@H](O)C[C@@]21C,65.3*,20.3,-2.0,-15.8,4.8,x
O=C(C[C@@H]1C[C@@H]2c3cc(NC(=O)CC4CC4)ccc3O[C@@H]2[C@H](CO)O1)NCc1cccnc1,x,x,x,x,-1.7,-8.8
Cc1ccc2nc(-c3cccc(N)c3)[nH]c2c1,11.5,11.8,60.9*,0.1,x,x
CCN1CCN(c2ncnc3c2cnn3-c2ccc(Cl)cc2)CC1,7.9,40.9,8.8,-5.9,-54.7,x
NS(=O)(=O)c1ccc(CCNc2nn3c(-c4ccc(F)c(Cl)c4)cnc3s2)cc1,42.0,42.2,56.1*,-12.0,18.4,23.3
CCN(CC)c1ccc2c(c1)oc(=O)c1c(Cl)cc(=O)oc12,8.4,-44.4,75.5*,-34.2,x,x
COC(=O)[C@H](CC(C)C)NC(=O)Nc1ccc2c(c1)OCCO2,16.3,32.3,66.2*,-1.3,-5.1,-9.7
O=C1C(C=Nc2ccc(F)cc2)=C(O)c2ccccc21,-14.8,35.4,80.3*,-9.1,-60.2,13.7
O=[N+]([O-])c1ccc(Sc2nnnn2-c2ccccc2)nc1,x,x,x,x,19.3,67.8*
O=C(NCc1cccc(Cl)c1)c1ccc(S(=O)(=O)Nc2cccc(C(F)(F)F)c2)cc1,-2.1,55.2*,32.5,-4.3,x,3.9
COc1c(C)cccc1C(=O)NC(=S)Nc1ccccc1N1CCCC1,-6.2,67.6*,56.5*,4.8,-17.5,-41.0
C[C@@H]1CCCCO[C@@H](CN(C)CC2CCCCC2)[C@@H](C)CN([C@@H](C)CO)C(=O)c2cc(NC(=O)Nc3cccc4ccccc34)ccc2O1,x,x,x,x,77.0*,7.2
CCCC#Cc1ccc2c(c1)O[C@@H](CN(C)S(=O)(=O)c1cccc(F)c1)[C@H](C)CN([C@@H](C)CO)S2(=O)=O,x,x,x,x,27.9,15.2
O=C(c1ccc(S(=O)(=O)c2ccccc2Cl)c([N+](=O)[O-])c1)N1CCN(Cc2ccccc2)CC1,33.5,33.8,73.8*,-6.1,33.4,21.3
SMILES,CF NFkB inh,TROY NFkB inh,TWEAK-Fn14 inh,KKLEB cytotox,EWS-Fli block,LGR2 antag
CC(=O)/C(C(=N)N1CCN(c2cccc(Cl)c2)CC1)=C(\C)O,10.7,57.1*,74.8*,-1.2,8.3,6.0
CCOC(=O)C(C(=O)OCC)c1cc(Br)c2noc3c2c1C(=O)c1ccccc1-3,74.9*,11.5,20.3,-38.2,x,x
COc1cc(NC(=O)COc2cc(O)c3c(c2)OC(C)(C)CC3=O)cc(OC)c1OC,2.8,48.4,77.8*,-3.8,31.8,38.3
CC(C)NC(=O)N[C@@H]1CC[C@H](CC(=O)O)O[C@@H]1CO,x,x,x,x,3.5,5.4
O=C(C1CCC1)N1CC2(C1)[C@@H](c1ccccc1)[C@@H](CO)N2Cc1cncnc1,x,x,x,x,5.4,-32.8
O=C(Nc1ccccc1F)N[C@H]1CC[C@H](CCNS(=O)(=O)c2ccc(Cl)cc2)O[C@H]1CO,x,x,x,x,6.7,-4.2
COc1ccc(C(=O)CSc2nnc(CNc3ccc(C)cc3C)o2)cc1,21.4,-15.7,2.2,0.4,x,x
CC1=NN(c2ccc(F)cc2)C(=O)C1C(c1cccc(O)c1)c1c(C)[nH]n(-c2ccc(F)cc2)c1=O (stereo unspecified),1.8,2.6,-1.2,5.4,x,x
NC(=O)[C@@H]1CC2(CC(c3cccc(NC(=O)COc4ccc(Cl)cc4)c3)=NO2)CN1C(=O)COc1ccc(Cl)cc1 (stereo partly specified),6.6,46.5,81.6*,-8.2,8.2,15.5
C[C@@H]1CN([C@@H](C)CO)C(=O)c2cccc(NC(=O)Nc3ccc(F)cc3)c2O[C@@H]1CN(C)C,x,x,x,x,0.6,23.0
Cc1cc(C)n2c(Nc3ccc4c(c3)OCCO4)c(-c3cc4ccccc4o3)nc2n1,x,85.5*,96.7*,x,35.7,92.2*
N#Cc1cc(-c2ccccc2)[nH]c1-c1nccc2ccccc12,0.0,25.2,56.4*,-10.1,14.4,-8.1
O=C(Nc1cccc([N+](=O)[O-])c1)c1cc2ccccc2cc1O,59.7*,11.8,82.7*,-51.6*,-11.8,-23.5
O=[N+]([O-])c1c(Nc2ccccn2)cc(Cl)c2nonc12,66.8*,-1.4,19.6,-44.1,45.5,x
O=C(Nc1nc(-c2cc3ccccc3o2)cs1)c1ccc(S(=O)(=O)N2CCCC2)cc1,11.5,39.1,83.0*,-15.7,6.2,10.8
CCOC(=O)c1sc(Nc2nc(C)cc(C)n2)nc1C,-11.8,9.7,19.3,6.7,53.9*,4.6
COc1cccc(C(=O)NCC(=O)OCC(=O)Nc2ncc(Cl)cc2Cl)c1,15.2,-9.3,87.9*,-19.0,2.8,2.1
C[C@@H]1CN([C@H](C)CO)C(=O)c2cc(NC(=O)Nc3cccc4ccccc34)ccc2O[C@@H]1CN(C)C(=O)Nc1ccc2c(c1)OCO2,x,x,x,x,-8.0,-11.0
COc1ccc(S(=O)(=O)Nc2ccc3c(c2)CC(=O)N([C@@H](C)CO)C[C@H](C)[C@@H](CN(C)Cc2ccncc2)O3)cc1,x,x,x,x,-0.3,13.3
